Screening data as filed in PubChem BioAssay.
PKM2 act = PKM2 (human) enzyme activation; P14618; purified PKM2, Kinase-Glo ATP luminescence, activation; response scale: 0% is enzyme alone, no compound; AID 1631; 0.34% of 260,000 active; Potency, µM (titrated, usually from 57.5 µM), for the others: at the top dose activation, actives largely listed as activators; also: potency is read from the fitted curve at half-maximal effect; nearly all actives have a fitted effect of over 55% in size
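Purified hPK-M2 (>95% pure) converted ADP (0.1 mM final) to ATP with 0.5 mM PEP in 50 mM imidazole pH7.2, KCl, MgCl2, Tween 20, BSA; 1 h at room temperature. ATP detected by Kinase-Glo luminescence.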
IDH1 R132H inh = human IDH1 R132H inhibition; O75874; 0.093% of 390,000 active; IDH1-R132H enzyme, NADPH consumption, diaphorase/resazurin fluorescence; AID 602179; Potency, µM (highest dose often 76.6 µM), inactives show top-dose activity change, negative = inhibition, most hits filed as inhibitors; also: potency is read from the fitted curve at half-maximal effect; nearly all actives have a fitted effect of over 65% in size
Target sequence (O75874 whole entry R132H, stated change not applied): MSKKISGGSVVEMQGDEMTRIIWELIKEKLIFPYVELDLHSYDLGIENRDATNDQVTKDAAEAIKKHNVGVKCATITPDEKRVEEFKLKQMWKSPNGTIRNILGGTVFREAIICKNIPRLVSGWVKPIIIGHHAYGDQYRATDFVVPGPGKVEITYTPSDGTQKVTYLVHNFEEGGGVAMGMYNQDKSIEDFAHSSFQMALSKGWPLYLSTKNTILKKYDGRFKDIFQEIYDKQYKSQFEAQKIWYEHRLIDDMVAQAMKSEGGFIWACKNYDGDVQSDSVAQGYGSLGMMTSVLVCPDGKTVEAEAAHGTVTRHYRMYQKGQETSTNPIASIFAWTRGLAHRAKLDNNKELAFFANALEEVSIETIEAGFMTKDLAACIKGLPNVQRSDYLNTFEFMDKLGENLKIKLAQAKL
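IDH1-R132H (0.5 ug/mL) preincubated 30 min with compound, then NADPH (0.016 mM) and alpha-KG (2 mM) added; 80 min at RT, pH 7.5. Remaining NADPH coupled via diaphorase/resazurin to fluorescence (540/590 nm); concentration-response curves normalized to no-enzyme control.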
TrxR1 substrate = rat thioredoxin reductase 1 substrate activity | AID 588456 | 0.01% of 390,000 active | O89049 | Potency, µM (series often up to 114 µM), inactives show at the highest dose activity change, negative = substrate turnover | purified TrxR1 substrate turnover, NADPH consumption readout; also: potency is read from the fitted curve at half-maximal effect; nearly all actives have a fitted effect of over 50% in size
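Rat TrxR1, dispensed at 90 nM, was prereduced with 400 uM NADPH (final) for 5 min at ~22 deg C, then incubated with compound 15 min before 400 uM selenite. A first-read NADPH fluorescence drop versus no-compound background flagged substrates.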
TrxR1 inh = blocks rat thioredoxin reductase 1. O89049. recombinant rTrxR1, NADPH fluorescence consumption, selenite substrate. Potency, µM (titrated, usually from 114 µM), for inactives: at the top dose activity change, negative = inhibition, hits mostly inhibitors. 1% of 390,000 active. AID 588453; also: potency is read from the fitted curve at half-maximal effect; nearly all actives have a fitted effect of over 65% in size
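Rat TrxR1 (90 nM in the dispensed reagent) was pre-reduced with 400 uM NADPH for 5 min at room temperature, then incubated with compound for 15 min. After 400 uM selenite was added, NADPH fluorescence (Ex 340/Em 450 nm) was followed for 8 min.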
LDHA inh = LDHA (human) enzyme inhibition. purified LDHA, NADH/diaphorase-resazurin fluorescence; stronger effect = lower value. AID 1347041. 0.15% of 480,000 active. P00338. activity change, % (values are at about 110 or 230 µM); in the data active = activity change below about -30%; inconclusive = mostly about -25% to -30%;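 also: plate controls were DMSO wells for no effect and wells without enzyme for full effect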
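LDH5 2 nM; NADH 0.06 mM, pyruvate 0.2 mM; 200 mM Tris pH 7.4, EDTA, Tween-20; 5 min RT. Detection: diaphorase 0.133 mg/mL + resazurin 37 µM, fluorescence ex540/em590 at 0 and 20 min; normalized to enzyme-free and DMSO wells.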
GLS inh = inhibitors of human glutaminase (GLS) | O94925 | GLS enzymatic activity, qHTS titration | Potency, µM (highest dose often 45.5 µM), for inactives: top-dose activity change, negative = inhibition, most hits filed as inhibitors | 0.21% of 410,000 active; also: potency is read from the fitted curve at half-maximal effect
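Two-point fluorescence kinetic (t0, 30 min RT) for hKGA; glutamate detected via glutamate oxidase–HRP–Amplex Red. Substrate: 1 mM L-glutamine solution; buffer 45 mM KH2PO4, pH 8.2.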
Active calls of the source: *; u = inconclusive; x = no result shown; [ ] = dose if it differs, or a comment. Compounds with a hit are over-represented: about 1.4% of the library has one in this group of screens. Unless noted, calls follow the shape of the dose curve; as a rule, active = well fitted curve in the direction sought with a large enough effect; inconclusive = small, poorly fitted or top-dose-only effect, or another doubt; inactive = no such curve, though single readings can be large; an effect the other way counts as inactive or inconclusive. Unless noted, % is scaled to controls: 0 for no effect and ±100 for the full control effect.

SMILES	PKM2 act	IDH1 R132H inh	TrxR1 substrate	TrxR1 inh	LDHA inh	GLS inh
Cn1c(=O)c(C(=O)CCl)c(N)n(Cc2ccccc2)c1=O	4%	-13%	11%[57.1 µM]	u	-10	4%
Cc1cc(Nc2c(C)n(C)n(-c3ccccc3)c2=O)n2c(nc3ccccc32)c1C#N	2%	6%	5%	35µM*	7	37%
COC(=O)COc1ccc2c(c1)OCC2=O	x	x	x	x	6	x
O=c1c2ccccc2c(-c2nnc(SCCO)o2)nn1Cc1ccccc1	x	x	x	x	2	x
Cc1ccc(-c2nc(Cn3cnc(C#N)n3)co2)c(C)c1	x	x	x	x	-2	x
COc1ccccc1N(CCC#N)C(=O)Cn1nc(C(=O)O)c2ccccc2c1=O	x	x	x	x	-5	x
Cc1nc2ccc(S(=O)(=O)NCc3ccccc3)cc2s1	x	x	x	x	6	x
COc1ccc(-c2nnc(SC(C(=O)N3CCOCC3)c3ccccc3)n2C)cc1 (stereo not given)	x	x	x	x	1	x
O=C(c1ccco1)N1CCN(S(=O)(=O)c2ccc(Br)s2)CC1	u	0%	10%	10µM*	-7	1%
S=c1[nH]nc(-c2n[nH]c3c2CCC3)n1/N=C/C=C/c1ccco1	-1%	-7%	-16%	u	1	u
Cc1nnc(SCC2=C(C(=O)O)N3C(=O)C(NC(=O)COc4ccc(F)cc4)C3SC2)s1 (stereo not given)	x	-3%	-4%	4µM*	-5	-13%
O=C(/C=C/c1cccc(C(F)(F)F)c1)c1cc(Cl)ccc1Cl	x	x	x	x	6	x
CCOC(=O)c1c2c(n(-c3ccc(OC)cc3)c1C)C(=O)C(=O)c1ccccc1-2	x	14%	56µM*	u	30	1%
COC(=O)c1ccccc1NC(=O)c1nc(S(=O)(=O)Cc2ccccc2)ncc1Cl	x	2%	8%	8.9µM*	-1	-2%
COc1ccc(C(=O)CCN(C)C)c2ccccc12	x	x	1%	0.4µM*	-3	x
CC(=O)Nc1ccc(-c2cc(NC(C)=O)n(-c3ccccc3)n2)cc1	-12%	3%	8%[57.1 µM]	11%[57.1 µM]	-1	2%
CCOC(=O)/C=C/C(=O)OCC(=O)N1CCN(C(=O)c2ccco2)CC1	5%	2%	-7%	50µM*	-2	-5%
CCOc1ccc(N2C(=O)CC(Sc3nc4ccc(OCC)cc4s3)C2=O)cc1 (stereo not given)	x	7%	-7%	-9%	-3	-3%
CCN1CCN(CC(=O)Nc2c(OC)cccc2OC)CC1	x	2%	-8%[57.1 µM]	20%[57.1 µM]	-31*	-9%
COc1ccc(NC(=S)Nc2ncccc2C)cc1OC	-14%	-1%	3%[57.1 µM]	3%[57.1 µM]	-1	-5%
O=c1ccc(N=Nc2ccccc2)ccc1O	-17%	3%	-18%[57.1 µM]	-31%[57.1 µM]	16	21%
O=C(Nc1ccc(-c2nc3ccccc3o2)cc1)C1CC1	x	x	x	x	4	x
C#CCN(CCC(=O)NC(N)=O)Cc1ccc(C)cc1	x	x	x	x	6	x
COc1ccc(Cc2nnc(SCC(=O)c3ccc(Cl)cc3)n2CC(C)C)cc1	x	x	x	x	6	x
CCOC(=O)c1sc2nc(-c3ccco3)c3c(c2c1N)CC(C)(C)OC3	u	8%	-6%	7.9µM*	11	-4%
SMILES	PKM2 act	IDH1 R132H inh	TrxR1 substrate	TrxR1 inh	LDHA inh	GLS inh
CCC(C)NC(=O)CS(=O)Cc1nc(-c2cccc(OC)c2)oc1C (stereo not given)	6%	-2%	10%[57.1 µM]	25µM*	1	-1%
O=C(O)c1ccc(-n2cccc2/C=C2/NC(=O)N(c3ccccc3)C2=O)cc1	1%	7%	-6%	-12%	-10	10µM*
Cc1ccc(Cn2ncc(Cl)c(Cl)c2=O)cc1	7%	8%	5%	6.3µM*	-4	0%
CCN1C(=O)[C@H]2[C@@H](c3ccc(-c4ccc(OC)cc4)c(OC)c3)N[C@@](Cc3ccccc3)(C(=O)OC)[C@H]2C1=O	x	-5%	24%	43%	-1	-13%
O=C(CSc1nnc(C2CCCCC2)n1Cc1ccccc1)NCc1ccco1	0%	3%	-3%	45µM*	4	30%
CN(Cc1ccccc1)C(=O)c1nc[nH]c1C(=O)N1CCc2ccccc2C1	x	-11%	1%	40µM*	-4	-3%
COc1ccccc1/C=C/C=C1\Oc2c(ccc(O)c2CN(C)C)C1=O	-1%	-3%	-25%	u	-3	-2%
COc1ccc(/C=C/C(=O)NC(=S)Nc2ccc(S(=O)(=O)Nc3ccc(OC)nn3)cc2)cc1	-3%	0%	-8%	u	-10	-9%
COc1cccc(C2CC(=O)NC3=C2C(=O)CC(C)(C)C3)c1 (stereo not given)	x	x	x	x	14	x
Cc1cnc(C(=O)NCc2ccc(C)s2)cn1	x	x	x	x	10	x
COc1cc(C(=O)O)c2c(c1C)OC(=O)c1c(C)cc(O)c(C=O)c1O2	x	-4%	-2%	-5%	-6	5.6µM*
Cc1cccc(N(Cc2cc(=O)[nH]c3ccccc23)C(=O)CCl)c1	x	2%	10%	4µM*	-4	0%
COc1ccccc1-c1ccc(/C=C2/C=C(C)OC2=O)o1	13µM*	3%	69%	u	12	3%
O=C(/C=C/c1c(Cl)cccc1Cl)c1ccc(O)cc1	x	x	x	x	0	x
CSc1ccccc1NC(=O)CN(C)C(C)C(=O)NCc1ccc2c(c1)OCO2 (stereo not given)	x	0%	0%	17%	-47*	5%
Cc1oc(-c2ccc(Cl)cc2)nc1CS(=O)CC(=O)NCc1ccccn1 (stereo not given)	x	0%	-3%	18µM*	-1	-18%
CN(C(=O)COC(=O)c1nc(Cl)c(Cl)c(Cl)c1Cl)C1CCS(=O)(=O)C1 (stereo not given)	1%	-1%	8%[57.1 µM]	14µM*	1	0%
Clc1cc(CSc2ncnc3ccccc23)cc2c1OCCCO2	x	x	x	x	-3	x
Cc1cc(NC(=O)NCc2nc(-c3ccccc3C)oc2C)ccc1Cl	x	x	x	x	2	x
Nc1nc(SCC(=O)Nc2ccc(Br)cc2F)n[nH]1	22µM*	-1%	-13%	2%[57.1 µM]	-5	22%
Cc1c(C#N)c(NC(=O)CSc2nnnn2C2CCCC2)n(CC2CCCO2)c1C (stereo not given)	x	x	x	x	9	x
Nc1nnc(CC(=O)N/N=C/c2cc([N+](=O)[O-])cc(Br)c2O)s1	0%	2%	-14%	35µM*	-86*	26%
Cc1ccc(C)c(/C=C/C(=O)c2ccccc(=O)c2O)c1	17%	8%	-15%	50µM*	1	1%
CCCc1nc2sc3c(SCC(=O)NCc4ccco4)ncnc3c2c2c1CCC2	19%	4%	2%	45µM*	0	u
CCc1ccccc1NC(=O)CNC(=O)c1ccc(S(=O)(=O)NCc2ccco2)cc1	x	-2%	x	x	1	2%
